# Measured values: PubChem BioAssay (NCI)
# This is part of a sample that, as a whole, favours compounds with a hit. Of some 83,000 tested, about 20% had one in any assay.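 Plates (96-well) were seeded with cells, treated with compound at one concentration, and incubated for 48 hours before percent growth was determined.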 Unmarked numbers belong to inactive results. Activity calls are given as the source filed them. How the source made its calls: active means growth percent below 10; inactive means the rest.
# Assays:
# Experiment in all cases: NCI-60 one-dose screen, 48 h (100 = growth as untreated, 0 = no growth, -100 = all killed)
# [1] = tested on: NCI-H23 lung; conditions: 10 µM unless noted
# [2] = tested on: NCI-H226 lung; conditions: 10 µM unless noted
# [3] = tested on: NCI-H322M lung; conditions: 10 µM unless noted
# [4] = tested on: HOP-62 NSCLC; conditions: 10 µM unless noted
# [5] = tested on: NCI-H460 lung; conditions: 10 µM unless noted
# [6] = tested on: HOP-92 NSCLC; conditions: 10 µM unless noted
# [7] = tested on: NCI-H522 lung; conditions: 10 µM unless noted
# [8] = tested on: A549/ATCC NSCLC; conditions: 10 µM unless noted
# [9] = tested on: 786-0 renal; conditions: 10 µM unless noted
# [10] = tested on: COLO 205 colon; conditions: 10 µM unless noted
# [11] = tested on: DU-145 prostate; conditions: 10 µM unless noted
# [12] = tested on: K-562 leukemia; conditions: 10 µM unless noted
# [13] = tested on: MALME-3M melanoma; conditions: 10 µM unless noted
# [14] = tested on: MDA-MB-231 breast; conditions: 10 µM unless noted
# [15] = tested on: RXF 393 renal; conditions: 10 µM unless noted
# [16] = tested on: SF-268 CNS; conditions: 10 µM unless noted
# [17] = tested on: SF-295 CNS; conditions: 10 µM unless noted
# [18] = tested on: SF-539 CNS; conditions: 10 µM unless noted
# [19] = tested on: UACC-257 melanoma; conditions: 10 µM
# [20] = tested on: M14 melanoma; conditions: 10 µM unless noted
SMILES,growth [1] [%],growth [2] [%],growth [3] [%],growth [4] [%],growth [5],growth [6],growth [7],growth [8] [%],growth [9],growth [10],growth [11] [%],growth [12],growth [13],growth [14] [%],growth [15],growth [16] [%],growth [17],growth [18],growth [19],growth [20]
Cc1ccc(/C=C/CC(=O)Nc2ccc(C(=O)Nc3ccc(F)cc3N)cc2)cn1,68.6,68.6,74.4,59.1,72.1%,22.6%,30.4%,69.2,75.6%,49.4%,54.3,34%,41.4%,69.3,74.5%,60.4,69.7%,55.9%,52.4%,56.7%
Oc1ccccc1/C=N/Nc1nc(N/N=C/c2ccccc2O)nc(N2CCOCC2)n1,41.5,23.3,44.5,25.7,32.5%,-12.8% (active),60.9%,13,30.3%,48%,35.5,25.4%,52.6%,36.3,-0.648% (active),72.3,19.6%,51.8%,53.3%,37.6%
O=C(CN1CCN(c2cc(=O)n(-c3ccccc3)c3ccccc23)CC1)Nc1ccc([N+](=O)[O-])cc1,82.5,83.5,88.1,95.1,94.3%,76.5%,82.5%,95.1,90.5%,107%,99.8,71.4%,83.9%,77.2,68.7%,89.7,103%,91.7%,90.3%,99%
N#C/C(=C\c1ccc2ccccc2c1)C(=O)Nc1sc2c(c1C#N)CCC2,99.5,94.1,113,106,104%,81.4%,96.7%,98.4,99.6%,115%,103,96.2%,116%,98.1,107%,103,95.3%,102%,108%,106%
O=C(COc1cccc2cccnc12)Nc1ccc(C(=O)/C=C/c2ccc(Cl)cc2)cc1,89.2,94.6,99.1,108,102%,108%,85.2%,85.4,99%,108%,88.7,47.4%,108%,93.4,92.5%,93.7,91.6%,93.5%,99.8%,99.5%
COc1ccc(-c2nc(SCCC(C)C)nc(N/N=C\c3ccc(O)cc3)c2C#N)cc1,36.3,97.3,82.7,61.9,10.9%,67.7%,87.7%,60.2,34%,106%,59.7,42.2%,79.3%,54.2,78%,55.7,91.6%,35.1%,111%,76.6%
CCN(CC)Cc1c(-c2cccc(OC(F)(F)F)c2)[nH]c2ccc(N3CCCC3)cc2c1=O,92.9,96.1,87.3,103,97.5%,86.2%,87.5%,99,98.6%,103%,99.7,87.8%,86%,87,74.1%,89.1,102%,95%,91.3%,96.9%
CCOC(=O)c1c(NCC(=O)Nc2cccc(Cl)c2)sc2c1CCCC2,66.5,69.8,91.4,78.6,92.5%,96.3%,65.9%,101,106%,101%,93.8,66%,82.8%,86.5,87.3%,84.8,80.1%,92.5%,99.1%,83.2%
CCCCCCNC(=O)Oc1ccc(/C(=C(/C)c2ccc(Cl)cc2)c2ccc(OCCN3CCCC3)cc2)cc1,48.3,83.1,69.2,65,-57% (active),26%,65.3%,53.4,-28.8% (active),-36.4% (active),69.2,6.52% (active),-70.8% (active),30.6,9.25% (active),61.9,-32.7% (active),-24.4% (active),-16.5% (active),-54.3% (active)
O=C(/C=C1\C=CN(CCCCF)c2ccccc21)n1ccc2ccccc21,98.5,91.9,93.3,93,113%,90.9%,94.7%,104,107%,96.6%,127,104%,100%,94.9,126%,121,106%,98.8%,110%,101%
COc1cc(C(=O)C[n+]2ccc3ccccc3c2)cc(OC)c1OC,96.6,95.9,98.3,97.3,101%,80%,92.9%,105,102%,103%,105,91.7%,91.5%,93.3,101%,100,100%,100%,103%,98.1%
COc1ccc2c(ccn2C(=O)N2c3ccccc3Sc3ccccc32)c1,40.3,51.6,52.6,35.3,14.2%,25.4%,-26.8% (active),43.8,50.1%,-33.3% (active),28.2,18.7%,51.3%,64.5,12%,63,16.5%,11.6%,70.3%,21.8%
CC(c1ccccc1)N1C(=O)/C(=C/c2csc(C#N)n2)SC1=S (stereo not given),101,97,99.8,103,106%,85.5%,75.4%,95.8,91%,91.8%,87.7,40.8%,82.4%,90.1,90.1%,101,103%,93.4%,81.7%,78.4%
CN(C)C(=O)C1=NC(CO)C(=O)N(c2ccc(Cl)cc2)N1 (stereo not given),104,105,98.6,98.9,104%,91.4%,97.1%,99,93.9%,105%,107,109%,101%,97.9,120%,97.8,103%,95.8%,107%,92.8%
CCn1c2ccc(/C=N/NS(=O)(=O)CCN(C)C)cc2c2cc(/C=N/NS(=O)(=O)CCN(C)C)ccc21,97.4,96.5,85.7,82.7,101%,92.2%,86.6%,101,92%,115%,105,94.1%,85.3%,89.7,96.6%,90.2,103%,90.5%,103%,104%
